The values below come from PubChem BioAssay AID588790 (National Center for Advancing Translational Sciences (NCATS), 2011).

Among all 1,200 compounds or so, about 85 (7%) were called active. The call rests on the fitted dose curve. What follows is part of a selection rich in actives, with near analogues and random picks from the rest. A call without a number means that no potency is given here.
Potency means the concentration at half of the fitted maximal effect.

Chain of Beta-2 adrenergic receptor (Homo sapiens) (P07550 whole entry, looked up): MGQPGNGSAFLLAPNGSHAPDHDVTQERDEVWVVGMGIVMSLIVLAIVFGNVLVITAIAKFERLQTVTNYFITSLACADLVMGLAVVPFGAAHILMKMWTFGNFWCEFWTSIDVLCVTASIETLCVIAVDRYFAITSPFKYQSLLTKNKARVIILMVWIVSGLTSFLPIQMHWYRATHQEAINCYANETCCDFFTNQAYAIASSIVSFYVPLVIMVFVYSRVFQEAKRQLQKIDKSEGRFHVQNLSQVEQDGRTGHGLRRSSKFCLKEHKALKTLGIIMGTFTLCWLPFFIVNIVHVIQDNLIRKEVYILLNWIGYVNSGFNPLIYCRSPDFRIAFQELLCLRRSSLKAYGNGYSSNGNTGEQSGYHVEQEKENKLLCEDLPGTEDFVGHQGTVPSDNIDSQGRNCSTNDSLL

This assay deals with Beta-2 adrenergic receptor (Homo sapiens) (UniProt P07550). Kind of assay: qHTS assay of beta-arrestin-biased ligands of beta2-adrenergic receptor: Hit Validation with GloSensor. Particulars: W9-Glo22F cells, GloSensor cAMP luminescence, beta2AR agonism; activation: at 46.1 µM (top of the series). The source says:
The concept of biased agonism is an emerging concept of molecular pharmacology which proposes that seven transmembrane receptors (7TMRs) or G protein-coupled receptors (GPCRs), exist in multiple signaling conformations and complexes and that ligands (either agonists or antagonists) can induce signaling biased responses for distinct signal transduction cascades.
Furthermore, accumulating evidence over the last decade has drawn attention to a novel function of beta-arrestins as signal transducers that scaffold various signaling molecules upon activation of 7TMRs. […] This beta-arrestin-biased signaling presumably leads to distinct physiological outcomes from those by G protein activation.
Additionally, the active receptor conformations which […] on this beta-arrestin signaling are likely different from those activating G protein signaling
The goal of this screening project is to discover and optimize novel beta-arrestin-biased ligands for beta2-AR signaling. A luminescent cell-based assay for beta2-AR-mediated agonism, known as the Tango assay, has been validated in which ligand binding of a recombinant beta2-AR and subsequent recruitment of a recombinant beta-arrestin lead to the release of the transcriptional activator tTA, which upregulates transcription of a tTA-responsive luciferase gene. […] After compounds were identified in this primary screen, they were tested in a counter screen that used luminescence as measure through the GloSensor reagent.
NIH Molecular Libraries Probe Production Network [MLPCN]
NIH Chemical Genomics Center [NCGC]
PI: Bryan Roth (UNC) and Bob Lefkowitz (Duke)
2 uL of W9-Glo22F cells are dispensed into a white 1536-well plate. They are incubated overnight at 37 deg C at 5% CO2. 23 nL of compounds and controls are pinned into the wells. Then 2 uL of GloSensor is added and the plate is incubated for 10 min at room temperature.The plates are then read on the ViewLux for luminescence.
Consider `C/C(=N\NC(=S)NC(C)C)c1ccccc1`, for which the Potency result is “inactive”.

Turning to `COc1cnc(-c2ccccn2)nc1Sc1ccccc1Cl`, the Potency entry is “inactive”.

Take `CC1=NN(C(N)=S)C(=O)C1N=Nc1ccccc1` (stereo not drawn): the Potency was 18.4 µM (active).

Regarding `CCN1CCN(C(=S)NC(=O)c2cccc(Br)c2)CC1`, the Potency entry is “inactive”.

For `O=c1[nH]c(CSc2cccc[n+]2[O-])nc2ccccc12`, the Potency result is “inactive”.

In the case of `O=C(CC(c1ccco1)S(=O)(=O)c1ccccc1)c1ccccc1` (stereo not drawn), the Potency result is “inactive”.

Turning to `CCC(C)NC(=O)C1CCN(S(=O)(=O)N2CCC3(CC2)OCCO3)CC1` (stereo not drawn), the Potency result was “inactive”.

`CCC1(C)Nc2ccccc2C(=O)N1O` (stereo not drawn): the Potency entry is “inactive”.

With `COc1ccc2cc1Oc1ccc(cc1)C[C@H]1c3cc(c(OC)cc3CCN1C)Oc1c(O)c(OC)cc3c1[C@H](C2)N(C)CC3`, the Potency result is “inactive”.

`Cc1cc(N2Cc3ccccc3C2)ccc1C=O`: the Potency entry is “inactive”.

Consider `O=C(CSc1n[nH]c(=O)n1-c1cccnc1)N1CCOCC1`, for which the Potency result is “inactive”.

For `C=C(C)C(=O)OC1(C(F)(F)F)Oc2cc(C)ccc2NC1=O` (stereo not drawn), the Potency entry is “inactive”.

Take `CCC(NC(C)C)C(O)c1ccc(O)c(O)c1` (stereo not drawn): the Potency was 0.0065 µM (active).

With `NS(=O)(=O)c1ccc(CCNC(=O)CSc2ccc(Cl)cc2)cc1`, the Potency entry was “inactive”.

Regarding `Fc1ccccc1/C=N/Nc1ncnc2ccccc12`, the Potency result is “inactive”.

As for `CN1CCN(C(=S)NC(=O)c2ccc(Br)cc2)CC1`, the Potency is 10.3 µM (active).

As for `COC(=O)c1scc(C)c1S(=O)(=O)Nc1ccc(C)cc1`, the Potency result was “inactive”.

As for `Nc1c(Cl)ncnc1N/N=C/c1ccc2ccccc2n1`, the Potency result is “inactive”.

For the compound `CCOc1ccc(C(C)=O)cc1COC(=O)CN1C(=O)NC2(CCCC2)C1=O`, the Potency result is “inactive”.

Regarding `CNC(=S)N/N=C/C1=CCC2CC1C2(C)C` (stereo not drawn), the Potency result was “inactive”.

Regarding `CS/C(N)=N/N=C/c1cc(C)ccc1O`, the Potency result is “inactive”.

Regarding `CC1=C(C)/C(=N\OS(=O)(=O)c2ccc(C)cc2)C=CC1=O`, the Potency entry was “inactive”.

Turning to `Cc1ccc2c(c1)[C@H]1[C@H](CO2)[C@H](c2ccccc2)[C@]2(C)C(=O)Nc3ccccc3C(=O)N12`, the Potency result was “inactive”.

As to `CC(C)C(=O)COc1c2occc2cc2ccc(=O)oc12`, the Potency is 13 µM (active).

`Cc1noc(C)c1COc1cccc(C(=O)Nc2ccccc2N2CCOCC2)c1`: the Potency result is “inactive”.

As for `NC(=S)N/N=C/c1ccc(-c2ccc([N+](=O)[O-])cc2)o1`, the Potency entry is “inactive”.

Turning to `S=c1nc(-c2ccccc2)[nH]c2ccc(Br)cc12`, the Potency entry is “inactive”.

As for `COC(=O)C1=C(C)N(Cc2ccc(C)cc2)C(=O)/C1=C\c1ccc(O)c(OC)c1`, the Potency result was “inactive”.

For the compound `O=C(COC(=O)c1ccc(CO)cc1)NCc1cccs1`, the activation was 80.4% (active).

For the compound `O=C(CC(=O)Nc1cccc(F)c1)Nc1cccc(F)c1`, the Potency entry was “inactive”.

Turning to `S=C(Nc1nc2c(s1)CCCC2)NC1CC1`, the Potency entry was “inactive”.

`COc1cc(CN(C2CCCCC2)S(=O)(=O)c2ccc(S(=O)(=O)N(C)C3CCCCC3)cc2)cc(OC)c1OC`: the Potency entry is “inactive”.

For the compound `COc1ccccc1NC(=O)COC(=O)c1ccc2ccccc2n1`, the Potency result is “inactive”.

On to `CN(C)/C=C/C(=O)c1ccc(F)cc1`, for which the Potency result was “inactive”.

For `CCN(CC)c1cc(C(F)(F)F)nc(-c2ccccn2)n1`, the Potency entry was “inactive”.

`Cc1ccc(N(Cc2cc(=O)[nH]c3ccccc23)C(=O)c2ccco2)cc1`: the Potency entry was “inactive”.

Take `COc1cccc(Oc2cnc(N)nc2-c2ccc(OC)cc2O)c1`: the Potency is 23.1 µM (active).

In the case of `S=C(Nc1ccccc1)Nc1nc2ccccc2n1CCOc1ccc(Br)cc1`, the Potency entry was “inactive”.

Turning to `Cc1ccc(/C(=N/Nc2ncnc3ccccc23)C(=O)O)cc1`, the Potency entry was “inactive”.

With `O=C(CNC(=O)C(c1ccccc1)c1ccccc1)N/N=C\c1cccc(O)c1`, the Potency entry is “inactive”.

In the case of `COc1cc([N+](=O)[O-])c2nccnc2c1`, the Potency is 16.4 µM (active).

Turning to `CN1CCN(C(=O)c2ccccc2[N+](=O)[O-])CC1`, the Potency result was “inactive”.

Consider `CC/C(=N\NC(=S)NC(C)C)c1ccc(OC)c(OC)c1`, for which the Potency is 23.1 µM (active).

In the case of `COCCCNC(=S)N/N=C/c1cccc(OC)c1O`, the Potency entry is “inactive”.

For the compound `S=c1ccc2ccccc2[nH]1`, the Potency result is “inactive”.

Consider `S=c1nc(-c2ccccc2)[nH]c2ccccc12`, for which the Potency was 32.6 µM (active).

For `COc1ccc(C(=O)N/N=C/C(Br)=C/c2ccccc2)cc1`, the Potency entry is “inactive”.

Consider `O=C(N/N=C/c1ccccc1OC(=O)c1ccc2c(c1)OCO2)c1ccccc1`, for which the Potency entry is “inactive”.

As to `O=C(CNC(=O)c1ccccc1F)Nc1ccc2c(c1)OCO2`, the Potency result is “inactive”.

In the case of `Cc1ccc(-n2c(SCC(=O)NCc3ccco3)nc3c(sc4ccccc43)c2=O)cc1`, the Potency result was “inactive”.

As for `CCOC(=O)C1(O)CC(C)=NN1C(=O)c1cccc(Cl)c1` (stereo not drawn), the Potency result was “inactive”.

As for `COc1cccc([C@@H]2Oc3ccc(Br)cc3C(=O)[C@H]2OC(=O)NC2CCCC2)c1`, the Potency result is “inactive”.

With `Cc1cccc(NC(=S)NCc2ccco2)n1`, the Potency entry was “inactive”.

For `Cc1cccnc1NCc1ccc(O)c2ncccc12`, the Potency result is “inactive”.

As for `O=c1c2cn[nH]c2nc(SCc2ccccc2F)n1-c1ccc(Br)cc1`, the Potency entry is “inactive”.

As for `Cc1cc(C)nc(-n2nc(C)cc2NC(=O)CN2CCCC2)n1`, the Potency is 20.6 µM (active).

`O=C(O)/C(=C\c1ccco1)NC(=O)c1ccccc1`: the Potency entry was “inactive”.

For `O=C(O)/C=C/c1nc(-c2ccccc2)n2ccccc12`, the Potency is 25.9 µM (active).

On to `CCNc1nc(NCC)nc(N/N=C/c2ccc(N(C)C)cc2)n1`, for which the Potency entry was “inactive”.

As for `COCCNC(=S)N/N=C(\C)c1ccccc1F`, the Potency is 29.1 µM (active).

For the compound `CNC(=S)N/N=C1\CC(c2ccccc2)Oc2ccccc21` (stereo not drawn), the Potency result is “inactive”.

For `Cc1ccc2cccc(SCC(=O)Nc3ccc(F)cc3)c2n1`, the Potency entry was “inactive”.

Regarding `CC1CCCC/C1=N\NC(=S)NCCc1ccccc1` (stereo not drawn), the Potency result is “inactive”.

Take `COc1cccc(C(=O)C2CCCN(Cc3cccc(-n4nc(C)cc4C)c3)C2)c1` (stereo not drawn): the Potency result is “inactive”.

In the case of `CCCC(=O)NC(=S)Nc1ccc(Cl)cn1`, the Potency result was “inactive”.

Turning to `CC(C)[C@H](NC(=O)c1ccccc1Cl)C(=O)Nc1nc(-c2ccccn2)cs1`, the Potency entry was “inactive”.

`CC(C)NC(=S)N/N=C/c1cccs1`: the Potency result was “inactive”.

As to `O=[N+]([O-])c1ccc(Cl)c(C2Nc3cccc4cccc(c34)N2)c1`, the Potency was 0.0046 µM (active).

Take `Cc1ccc(C)c(-n2c(SCC(=O)O)nc3sc4c(c3c2=O)CCCC4)c1`: the Potency was 23.1 µM (active).

As to `CCc1cc(C(=O)N(CC(C)C)c2c(N)n(Cc3ccccc3)c(=O)[nH]c2=O)sc1C`, the Potency entry was “inactive”.

Regarding `CCNC(=S)N/N=C/c1sccc1C`, the Potency result was “inactive”.

For `CN(C)S(=O)(=O)c1cccc(NC(=S)N/N=C/c2ccco2)c1`, the Potency result was “inactive”.

Consider `N#C/C(=C\c1cccc(O)c1)C(=O)Nc1ccc2c(c1)OCCO2`, for which the Potency entry was “inactive”.
